# Screening results as filed in PubChem.
# The list is not random: actives were taken first. Their share in the collection is about 2.4%.
# D2 antag: HTS Assay for Allosteric Antagonists of the Human D2 Dopamine Receptor: Primary Screen for Antagonists. inhibition, % at 10 µM. HEK293 TREx D2 cells, calcium flux, dopamine EC80. D(2) dopamine receptor (Homo sapiens), P14416. 2% of 340,000 active. AID 485344, 2010; in the data active means inhibition above about 30%; inactive means below that, where a call was filed; further: 0% is about no effect
# Target sequence (P14416 whole entry, looked up): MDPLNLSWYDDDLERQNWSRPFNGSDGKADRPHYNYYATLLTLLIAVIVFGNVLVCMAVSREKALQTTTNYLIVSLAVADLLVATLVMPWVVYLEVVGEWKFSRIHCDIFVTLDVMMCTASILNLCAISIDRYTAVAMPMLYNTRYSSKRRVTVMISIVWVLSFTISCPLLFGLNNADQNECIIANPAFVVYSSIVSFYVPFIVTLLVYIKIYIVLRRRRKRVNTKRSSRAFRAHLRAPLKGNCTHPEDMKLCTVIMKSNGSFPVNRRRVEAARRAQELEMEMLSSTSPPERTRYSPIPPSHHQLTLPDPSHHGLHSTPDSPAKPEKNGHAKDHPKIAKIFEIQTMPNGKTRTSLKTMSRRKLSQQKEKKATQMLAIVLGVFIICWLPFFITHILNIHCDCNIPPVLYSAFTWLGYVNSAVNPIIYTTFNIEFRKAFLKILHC
#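 Tetracycline-induced HEK293 T-REx cells expressing D2 force-coupled to calcium signalling were dye-loaded, exposed to compound for 180 s, then challenged with an EC80 of dopamine; calcium flux was followed kinetically for a further 180 s.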
# D2 ag-1: HTS Assay for Allosteric Agonists of the Human D2 Dopamine Receptor: Primary Screen for Agonists. D(2) dopamine receptor (Homo sapiens), P14416. HEK293 T-REx D2 cells, calcium flux agonist mode. activation, % at 2 µM. 0.53% of 340,000 active. AID 485358, 2010;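 active means activation over 3 SD above normal in the single-dose calcium agonist read, cut at about 30% in these data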; further: 0% is about no effect
#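 Tetracycline-induced HEK293 Trex cells with D2 receptor force-coupled to calcium signaling, plated overnight at 30 C and loaded with no-wash calcium dye. Calcium flux read kinetically for 180 s after compound addition; responses flag agonists.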
# D2 PAM-1: HTS Assay for Positive Allosteric Modulators of the Human D2 Dopamine Receptor: Primary Screen for Potentiators; D(2) dopamine receptor (Homo sapiens), P14416; HEK293 T-REx D2, calcium flux, EC20 dopamine potentiation; potentiation, % at 10 µM; 0.34% of 340,000 active;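 active means potentiation over 3 SD above the plate norm, cut at about 30% in these data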; further: 0% is about no effect
#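 Potentiation of an EC20 dopamine calcium response is measured in a force-coupled, tetracycline-inducible Hek293 Trex D2 line. Compound-only kinetic reads over 180 s flag agonists before dopamine addition.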
# D2 ag-2: Beta-Arrestin HTS for Positive Allosteric Modulators of the Human D2 Dopamine Receptor: Agonists; AID 624465, 2012; 0.084% of 360,000 active; D(2) dopamine receptor (Homo sapiens), P14416; DiscoveRx PathHunter D2 beta-arrestin, luminescence, 90 min; 100% = 57 uM dopamine signal; activation, % (no concentration beside the values); in the data active means activation above about 40%
#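 DiscoveRx PathHunter D2 beta-arrestin cells (2,100/well) attached overnight, then compound-stimulated 90 min at 37 C in HBSS/10 mM HEPES/0.1% Tween-20 buffer; beta-galactosidase complementation read by luminescence after 1 h at ambient temperature. Dopamine 57 uM final (EC100) as control.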
# D2 PAM-2: Beta-Arrestin HTS for Positive Allosteric Modulators of the Human D2 Dopamine Receptor: Potentiators. DiscoveRx D2 beta-arrestin cells, luminescence, 90 min; 100% = 57 uM dopamine signal. 0.23% of 360,000 active. D(2) dopamine receptor (Homo sapiens), P14416. potentiation, % (no concentration beside the values). AID 624464, 2012; in the data active means potentiation above about 50%
#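 D2 cells co-treated with compound plus 50 nM dopamine (EC20) for 90 min at 37 deg C to detect potentiation. Beta-arrestin recruitment was read as enzyme-fragment luminescence after 1 h at ambient temperature. Full response was set by 57 uM dopamine.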
# * marks the source's active call; other numbers are inactive results; ? = inconclusive; . = not tested or not shown.
SMILES,D2 antag,D2 ag-1,D2 PAM-1,D2 ag-2,D2 PAM-2
c1ccc(OC2CCCCC2N2CCOCC2)cc1 (stereo unspecified),.,.,.,-1.7,-12.7
Cc1ccc(-c2nc3cc(N)ccc3o2)cc1Br,-7.8,-0.1,3.5,1.5,-7.5
CCN(CC)c1ccc(NC(=O)c2cccc(OC)c2)c(C)c1,2.8,0.0,9.7,-2.8,-8.1
Cc1c(CN2CCCCC2)c(O)n(CCCO)c(=O)c1C#N,8.5,2.0,5.8,3.8,10.4
Cc1nc(Cl)sc1C(=O)Nc1ccc(Cl)cc1,40.2*,-0.4,10.3,-3.2,-0.8
Cc1ccc2scc(N3CCCCC3)c(=O)c2c1,.,-0.6,-3.8,.,.
COC(=O)c1ccccc1-c1c2ccc(=N)cc-2oc2cc(N)ccc12,76.9*,96.6*,-19.7,-15.6,-15.0
CCc1noc(C)c1C(=O)NNC(=O)c1ccc(Br)cc1,36.7*,-0.4,-1.9,-6.3,-2.0
Cc1nn(CC(=O)Nc2cccc(C(F)(F)F)c2)c(=O)c2nn(-c3ccccc3)c(C)c12,.,-0.8,-4.0,.,.
COc1ccc(C(NC(=O)C2CCN(CCOc3ccc(Cl)cc3Cl)CC2)c2cccs2)cc1 (stereo unspecified),.,.,.,69.9*,-17.7
Cc1ccc(/C(N)=N/OC(=O)N2c3ccccc3Sc3ccccc32)cc1,.,.,.,?,100.9*
CNc1nc(C)nc(-n2nc(C)cc2C)n1,35.3*,0.0,-4.4,-4.6,-3.4
CN(C(=S)Nc1cccnc1)c1ccc(O)cc1,.,.,.,11.2,63.6*
O=C(Nc1c(C(=O)N2CCOCC2)cnn1-c1ccccc1)c1ccc([N+](=O)[O-])cc1,-6.2,0.1,2.2,6.9,-8.9
COc1cc(OC)c(NC(=O)NCCn2nnc3cc(S(=O)(=O)N(C)C)ccc32)cc1Cl,.,2.3,-1.6,.,.
C1=C(c2ccccc2)CCN(c2ncnc3nc[nH]c23)C1,-13.2,0.0,3.6,2.0,-3.4
O=C(NCCN1C(=O)S/C(=C\c2cccnc2)C1=O)c1ccc([N+](=O)[O-])s1,33.2*,-0.9,-0.7,2.5,18.6
CC(C)NC(=O)/C(C#N)=C\c1ccc(N(C)C)o1,40.3*,0.8,0.7,-10.5,-11.2
COc1ccc(NC(=O)CSc2nnc3ccc(-c4ccccn4)nn23)cc1OC,30.3*,0.4,-10.4,-5.2,-18.0
Cc1ccc(CNc2ccc3c(c2)ncn3C(C)C)cc1,-3.2,37.1*,-0.6,-1.8,-10.6
O=C(NCc1ccco1)c1ccc(S(=O)(=O)N2CCCc3ccccc32)cc1,40.0*,2.9,-13.2,1.1,-4.0
CC(=O)c1c(C)n(-c2cccc(C)c2)c2ccc(OC(=O)COc3ccccc3)cc12,.,1.4,1.3,.,.
N#Cc1ccccc1OCc1nnc(-c2ccccc2Br)o1,11.7,0.2,-4.5,2.2,-1.2
COc1ccc(NC(=S)N2CCC(N(C)CC3CCCO3)CC2)cc1 (stereo unspecified),30.4*,-2.5,13.1,0.2,-6.0
CCN(c1ccccc1)S(=O)(=O)c1cnc[nH]1,34.5*,0.7,1.2,-2.5,3.6
SMILES,D2 antag,D2 ag-1,D2 PAM-1,D2 ag-2,D2 PAM-2
CCOc1ccccc1Nc1ccc2cc(S(=O)(=O)N3CCCCC3)ccc2n1,.,-0.1,2.8,.,.
CN(CC(=O)Nc1ccc(F)c(F)c1F)C(=O)Cc1ccc2c(c1)OCCO2,35.1*,-0.1,-1.0,0.5,1.1
COc1ccc(Nc2nc(N)nc(CSc3nnc(N)s3)n2)cc1,38.2*,-0.7,-6.6,0.6,-5.5
CCc1ccc(-n2c(=O)c3c4c(sc3n(Cc3cc(=O)n5c(C)cccc5n3)c2=O)CCC4)cc1,.,0.1,-1.4,.,.
CCN1CCc2c(sc(NC(=O)c3ccc(S(=O)(=O)N(CC)c4ccccc4)cc3)c2C(N)=O)C1,8.5,52.3*,-5.7,0.8,-9.2
COc1cc(S(=O)(=O)N2CCCCC2)ccc1NC(=O)c1ccccc1Cl,1.2,0.4,48.4*,1.1,-2.7
Cc1ccc(C)c(CN2CCCNC2=O)c1,30.8*,1.6,6.7,-2.8,-8.1
CCN(CC)CCCNC(=S)N1CCN(c2nc3ccccc3n2CC)CC1,47.7*,1.8,-16.7,5.8,-20.5
Cc1nc(N2CCC(C)CC2)c2nnn(Cc3ccccc3)c2n1,-24.3,0.4,33.9*,-0.9,-33.8
CC1CCN(CCOc2ccc(Cl)c(Cl)c2)CC1,83.6*,6.3,-25.9,-3.8,-13.6
c1ccc(C2=NN(c3ccccc3)CC2)cc1,3.7,-0.4,8.6,-3.8,-13.3
CCOc1ccccc1C1C(C(=O)Nc2ccccc2)=C(C)Nc2nc(SCC(=O)c3ccc(C)cc3)nn21 (stereo unspecified),.,-1.0,3.6,.,.
O=C(NC1CCCC1)C(c1ccc(F)cc1)N(C(=O)Cc1cccs1)c1ccc2c(c1)OCCO2 (stereo unspecified),4.9,0.3,-1.4,0.2,-2.7
Cc1cc(=O)c2c(o1)C(=O)c1occc1C2=O,.,.,.,?,52.2*
COc1ccc(N2CCN(C(CNC(=O)C(=O)NCCCN(C)C)c3cccnc3)CC2)cc1 (stereo unspecified),.,0.7,-4.8,.,.
C/C(=N/O)c1c(O)c(C)c(-c2ccccc2)n(-c2ccccc2)c1=O,-3.0,-0.1,8.8,-2.1,7.9
CCOC(=O)c1c(C)[nH]c(C)c1S(=O)(=O)N(C)CC(=O)Nc1ccc(OC)cc1,.,.,0.1,.,.
CCC[C@H]1COCCS(=O)(=O)N1Cc1ccc(Br)cc1,-6.1,0.0,10.5,.,.
Cc1c(C)n(O)c2ccc3nonc3c12,41.1*,0.8,8.7,-1.6,0.7
COc1cccc2cc(C(=O)NCc3ccccn3)c(=O)oc12,43.7*,0.4,-4.3,-2.3,8.1
O=C1CN(C(=O)c2ccc(S(=O)(=O)N3CCCCC3)cc2)C(c2ccc(F)cc2)c2cc(Br)ccc2N1 (stereo unspecified),.,20.6,11.9,.,.
N#CCSc1nc2ccccc2c2nc3ccccc3n12,32.5*,3.3,5.1,-0.5,-6.1
CCCCCNC(=O)c1ccc2c(=O)n(CCc3ccccc3)c(=O)[nH]c2c1,.,0.6,2.2,.,.
O=C(NCc1nc2ccccc2[nH]1)C1=C[C@@H](C2CC2)C[C@@H](OCc2ccc(CO)cc2)O1,8.2,1.8,2.4,0.9,-40.1
